Measurements: PubChem BioAssay
Activity calls are given as the source filed them.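 How the source made its calls, unless noted: active means inhibition at or above 50% at 10 µM; inactive means inhibition below 50%.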

How the values were obtained:
[1] = inhibitors of TNFa-induced NFkB p65 translocation, primary screen, imaging, HUVEC, MLSMR starter and 10KST1 sets (AID 438;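 active means inhibition above 20% together with a positive visual image hit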;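 further: compound added about 3h40 before a 20 min TNFalpha stimulation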;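 on inhibition: signal is the nuclear over cytoplasmic p65 intensity ratio per well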); conditions: HUVEC TNFa-induced p65 nuclear translocation; cell count: measured here: nuclei count (cytotoxicity indicator), at 2.08 µM; inhibition: at 2 µM, stronger effect = higher value, 0% TNFa-plus-vehicle, 100% no-TNFa wells
[2] = reduction of polyQ htt aggregates in cells – imaging, exon1htt(103Q)mCFP cells, high-content imaging, primary screen (AID 483;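 active means visual image review flags a hit and inhibition of aggregation exceeds 20%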;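 further: compound exposure lasted 3 days before fixation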;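 on nuclei count: percent of the per-plate median nuclei count of sample wells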); conditions: exon1htt(103Q)mCFP cell line, aggregate imaging, at 2 µM; inhibition of aggregation: stronger effect = higher value; nuclei count: measured here: cell count, toxicity
[3] = endothelial E-selectin expression blockers – imaging, HUVEC, immunofluorescence, MLSMR starter and 10KST1 sets, primary screen (AID 487;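 active means visually confirmed hit in the image check and inhibition above 20%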;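 on inhibition: signal is fraction of cell area covered by stained E-selectin grains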;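 on nuclei count: 100% = median nuclei count of all wells on the same plate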); conditions: HUVEC TNFalpha-induced E-selectin immunofluorescence imaging, at 2 µM; inhibition: stronger effect = higher value; nuclei count: measured here: cell number, toxicity
[4] = biological target: Voltage-gated potassium channel subunit beta-2 (Rattus norvegicus) (UniProt P62483); assay: inhibitors of rat Kvbeta2 reductase activity – biochemical, NADPH fluorescence, primary screen (AID 622;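 active means fluorescence slope higher than the sample average by over 3 SD, cut at about -0.22 in these data, passing the limit was not always enough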;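 further: slope of raw intensity against log time taken from 70 to 1610 s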); conditions: recombinant KvBeta, 4-cyanobenzaldehyde reduction, at 10 µM, stronger effect = higher value
[5] = biological target: Voltage-gated potassium channel subunit beta-2 (Rattus norvegicus) (UniProt P62483); assay: enhancers of rat Kvbeta2 NADPH turnover – biochemical, NADPH fluorescence, primary screen (AID 623;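 active means NADPH fluorescence slope more negative than the mean of all samples by about 3 SD, 99.7% confidence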;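 further: fluorescence intensity change per second fitted from 20 to 320 s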); conditions: Recombinant KvBeta, NADPH fluorescence decrease slope, 10 min; at 10 µM; stronger effect = lower value
[6] = biological target: Alpha-2C adrenergic receptor (Homo sapiens) (UniProt P18825); assay: compounds altering alpha2C-coupled GIRK flux – cell-based, HEK293 alpha2C/GIRK1/2, thallium flux, primary screen (AID 624;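 active means fluorescence slope after compound addition differing from the mean of all screened samples at 99.7% confidence, in either direction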;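 further: slope of fluorescence ratio to pre-addition baseline per second over 15 to 24 s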); conditions: thallium flux BTC fluorescence, at 10 µM, actives lie on both sides
[7] = blockers of RIG-like receptor reporter activation – cell-based, Sendai virus stimulus, luciferase, 10K MLSCN set, TLR/RLR signaling modifier project, primary screen (AID 602276); conditions: HEK293 RL24 IRF3 luciferase reporter, at 10 µM, stronger effect = higher value;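 further: firefly luciferase from ISG56 promoter only with Renilla not read in this screen; 0% = Sendai virus plus DMSO and 100% = medium plus DMSO without virus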
[8] = TLR3 IRF3 reporter activation blockers – cell-based, poly I:C stimulus, luciferase, 10K MLSCN set, primary screen (AID 602277;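 active means inhibition of the reporter signal at or above 50%; inactive means inhibition below 50%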); conditions: HEK293-TLR3 RL24 IRF3 luciferase reporter, at 10 µM, stronger effect = higher value

Sequence of Voltage-gated potassium channel subunit beta-2 (Rattus norvegicus) (P62483 whole entry, looked up): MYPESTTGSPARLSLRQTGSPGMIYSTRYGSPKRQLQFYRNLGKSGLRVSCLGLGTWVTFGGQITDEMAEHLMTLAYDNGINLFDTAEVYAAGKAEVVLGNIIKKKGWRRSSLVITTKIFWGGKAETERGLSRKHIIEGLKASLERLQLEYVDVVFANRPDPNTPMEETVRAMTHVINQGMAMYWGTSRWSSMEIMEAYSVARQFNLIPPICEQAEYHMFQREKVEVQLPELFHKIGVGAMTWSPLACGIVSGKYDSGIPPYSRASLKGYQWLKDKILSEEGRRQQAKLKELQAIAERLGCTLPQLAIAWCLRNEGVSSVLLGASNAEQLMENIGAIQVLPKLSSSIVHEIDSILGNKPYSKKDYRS
Sequence of Alpha-2C adrenergic receptor (Homo sapiens) (P18825 whole entry, looked up): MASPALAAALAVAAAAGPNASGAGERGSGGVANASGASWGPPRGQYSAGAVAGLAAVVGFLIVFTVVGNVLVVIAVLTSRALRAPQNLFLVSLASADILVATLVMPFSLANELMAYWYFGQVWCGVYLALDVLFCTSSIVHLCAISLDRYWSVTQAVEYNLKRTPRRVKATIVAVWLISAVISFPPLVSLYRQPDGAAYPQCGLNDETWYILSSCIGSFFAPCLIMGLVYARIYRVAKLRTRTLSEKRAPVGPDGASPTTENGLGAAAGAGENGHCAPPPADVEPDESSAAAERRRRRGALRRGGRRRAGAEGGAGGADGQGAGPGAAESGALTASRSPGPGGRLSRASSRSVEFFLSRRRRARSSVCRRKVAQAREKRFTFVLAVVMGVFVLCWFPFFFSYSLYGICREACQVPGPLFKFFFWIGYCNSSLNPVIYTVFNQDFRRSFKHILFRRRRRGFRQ

Row | SMILES | cell count [1] | inhibition [1] | inhibition of aggregation [2] | nuclei count [2] [%] | inhibition [3] | nuclei count [3] [%] | fluorescence slope [4] | NADPH fluorescence slope [5] | slope [6] | inhibition [7] | inhibition [8]
1 | CCOC(=O)Cc1nnc2c(Nc3ccc(C)cc3)nc3nonc3n12 | 352 | 1% (inactive) | 15% (inactive) | 87.3 | 6.7% (inactive) | 83 | -0.612 (inactive) | -1.4e-05 (inactive) | 0.00447 (inactive) | 23.5% (inactive) | 34.9% (inactive)
2 | COCCCN1C(=O)C(=O)/C(=C(/O)c2ccc(OCC(C)C)cc2C)C1c1cccnc1 (stereo not drawn) | 299 | -2.4% (inactive) | -8.7% (inactive) | 109 | -28.7% (inactive) | 110 | -0.463 (inactive) | 5.8e-06 (inactive) | 0.00417 (inactive) | 7.86% (inactive) | 23.2% (inactive)
3 | Cc1coc2cc3oc(=O)c4c(c3cc12)CCC4 | 714 | 6.7% (inactive) | -13.1% (inactive) | 59.7 | -48.2% (inactive) | 135 | -0.566 (inactive) | -1.8e-05 (inactive) | 0.00717 (inactive) | -1.57% (inactive) | -5.8% (inactive)
4 | CCOC(=O)C1CCN(c2c(Nc3ccc4c(c3)OCCO4)c(=O)c2=O)CC1 | 789 | 4.6% (inactive) | 0.6% (inactive) | 106 | -129% (inactive) | 125 | -0.622 (inactive) | 2.4e-05 (inactive) | 0.0056 (inactive) | 44% (inactive) | 27.5% (inactive)
5 | O=C(CSc1nnc2ccccn12)NCCN1C(=O)CSC1=O | 701 | -2.8% (inactive) | -2.4% (inactive) | 94.1 | -218% (inactive) | 130 | -0.608 (inactive) | -5.5e-06 (inactive) | 0.00611 (inactive) | 7.75% (inactive) | 2.81% (inactive)
6 | Cc1ccc(-c2noc(CCC(=O)NCC3CCN(Cc4cccc(C)c4)CC3)n2)cc1 | 400 | 1.5% (inactive) | 7.8% (inactive) | 88.4 | 17% (inactive) | 89.5 | -0.401 (inactive) | -4.7e-05 (inactive) | 0.0033 (inactive) | 25.8% (inactive) | 28.9% (inactive)
7 | O=C(c1ccco1)N1CCN(c2ccc(Cl)cc2)CC1 | 173 | -5.1% (inactive) | -6.3% (inactive) | 82.3 | 12.5% (inactive) | 93 | -0.467 (inactive) | 7.7e-05 (inactive) | 0.00616 (inactive) | -73.4% (inactive) | -172% (inactive)
8 | CCCOc1ccc(NC2=CC(=O)CC(C)(C)C2)cc1 | 342 | 3.8% (inactive) | -7.1% (inactive) | 119 | -89.3% (inactive) | 117 | -0.405 (inactive) | -4.9e-05 (inactive) | 0.00457 (inactive) | -1.23% (inactive) | -12.8% (inactive)
9 | COc1ccc(-c2nc3cc(NC(=O)Cc4ccc(OC)c(OC)c4)ccc3o2)cc1 | 581 | -25.3% (inactive) | -10.5% (inactive) | 88.5 | -13.5% (inactive) | 114 | -0.468 (inactive) | -4.6e-05 (inactive) | 0.00505 (inactive) | -9.84% (inactive) | -114% (inactive)
10 | S=c1[nH]nc(-c2cccc(Br)c2)o1 | 242 | 12.7% (inactive) | 15.6% (inactive) | 110 | -57.8% (inactive) | 120 | -0.361 (inactive) | 1.9e-05 (inactive) | 0.0039 (inactive) | 4.14% (inactive) | 8.86% (inactive)
11 | C=CCc1c(C)nc(SC)nc1Nc1ccc(C(=O)O)cc1 | 497 | 7.2% (inactive) | 7.3% (inactive) | 106 | -41.5% (inactive) | 118 | -0.488 (inactive) | -3.9e-05 (inactive) | 0.00683 (inactive) | 4.8% (inactive) | 21.7% (inactive)
12 | Cn1c(SCCN2CCCCC2)nnc1-c1ccccc1Br | 493 | 4.4% (inactive) | 1.1% (inactive) | 70.5 | -13.3% (inactive) | 98.3 | -0.509 (inactive) | -3.5e-05 (inactive) | 0.00556 (inactive) | 13.4% (inactive) | 13.7% (inactive)
13 | O=C(Nc1ccc(N2CCN(Cc3ccccc3Cl)CC2)cc1)c1cccnc1 | 630 | -4.2% (inactive) | 15.2% (inactive) | 65.6 | -27% (inactive) | 102 | -0.478 (inactive) | 1.4e-05 (inactive) | 0.00649 (inactive) | -23.5% (inactive) | -14.5% (inactive)
14 | COc1ccc(C)cc1S(=O)(=O)N(CC(=O)O)c1ccccc1 | 343 | 8.1% (inactive) | -8% (inactive) | 91.3 | -90.2% (inactive) | 144 | -0.454 (inactive) | 7.5e-06 (inactive) | 0.00642 (inactive) | 34.7% (inactive) | 21% (inactive)
15 | COc1ccc(C(=O)Nc2cccc(C)c2)cc1S(=O)(=O)N1CCOCC1 | 550 | -25.9% (inactive) | 0.7% (inactive) | 102 | -48.3% (inactive) | 111 | -0.572 (inactive) | -5.7e-05 (inactive) | 0.0063 (inactive) | 6.15% (inactive) | 3.92% (inactive)
16 | COC(=O)CN(c1ccc(C)c(Cl)c1)S(C)(=O)=O | 322 | 4% (inactive) | -11.9% (inactive) | 117 | 13.8% (inactive) | 110 | -0.506 (inactive) | -4.6e-05 (inactive) | 0.00698 (inactive) | 13.7% (inactive) | 19.8% (inactive)
17 | CCOC(=O)Nc1cc(OC)c(OC)cc1Cc1nccc2cc(OC)c(OC)cc12 | 444 | -1.8% (inactive) | -1.2% (inactive) | 111 | -20.1% (inactive) | 173 | -0.532 (inactive) | 4.5e-06 (inactive) | 0.00447 (inactive) | -7.98% (inactive) | 5.89% (inactive)
18 | CCC(=O)N1CCN=C1SCc1ccc(Cl)cc1 | 233 | -4.9% (inactive) | -22.3% (inactive) | 111 | 7.9% (inactive) | 106 | -0.559 (inactive) | 5.6e-05 (inactive) | 0.00598 (inactive) | 21.3% (inactive) | 43.1% (inactive)
19 | Cc1csc2nc(CSc3ccc(Cl)cc3)cn12 | 41 | -8.7% (inactive) | -15% (inactive) | 80.6 | -112% (inactive) | 138 | -0.601 (inactive) | -2e-05 (inactive) | 0.00271 (inactive) | -42.1% (inactive) | -126% (inactive)
20 | Cc1ccc2[nH]c3c(c2c1)CCc1cn[nH]c1-3 | 410 | 5.1% (inactive) | -4.7% (inactive) | 71.7 | 27.4% (inactive) | 105 | -0.481 (inactive) | -1.8e-05 (inactive) | 0.00393 (inactive) | -22.4% (inactive) | -73.4% (inactive)
21 | Cc1cc(C)n2c(SCCN3C(=O)c4ccccc4C3=O)nnc2n1 | 787 | -5.1% (inactive) | 12.4% (inactive) | 126 | -8.9% (inactive) | 107 | -0.572 (inactive) | -1.7e-05 (inactive) | 0.00697 (inactive) | 10.1% (inactive) | 24.4% (inactive)
22 | CCCCCc1c(C)nc(Nc2nc(C)c3cc(OC)ccc3n2)[nH]c1=O | 411 | 5% (inactive) | 7.6% (inactive) | 84.7 | 9.5% (inactive) | 98 | -0.598 (inactive) | 1.7e-05 (inactive) | 0.00896 (inactive) | 12.6% (inactive) | -6.69% (inactive)
23 | Cn1c(NC(=O)c2cccc(Cn3cc(Cl)cn3)c2)nc2ccccc21 | 778 | -2.9% (inactive) | -32.7% (inactive) | 104 | -61.1% (inactive) | 113 | -0.548 (inactive) | -1.6e-05 (inactive) | 0.00464 (inactive) | -25.1% (inactive) | -112% (inactive)
24 | COc1ccc(Cc2noc(-c3ccc(C)cc3)n2)cc1 | 488 | 12.1% (inactive) | -0.3% (inactive) | 104 | -304% (inactive) | 138 | -0.366 (inactive) | 3.7e-05 (inactive) | 0.00509 (inactive) | -38% (inactive) | -135% (inactive)
25 | O=C(OCc1ccc2c(c1)OCO2)c1ccc(S(=O)(=O)N2CCCCC2)cc1 | 732 | 4.4% (inactive) | -6.1% (inactive) | 102 | 83.3% (active) | 87.7 | -0.415 (inactive) | -5.1e-05 (inactive) | 0.00821 (inactive) | 7.08% (inactive) | 9.8% (inactive)
26 | COc1ccc(N2CC(C(=O)Nc3ccc(F)cc3F)CC2=O)cc1 (stereo not drawn) | 281 | -3.5% (inactive) | -30.8% (inactive) | 111 | 12% (inactive) | 104 | -0.514 (inactive) | -1.3e-05 (inactive) | 0.00428 (inactive) | 14.4% (inactive) | 20.8% (inactive)
27 | c1ccc(Cn2nnnc2CN2CCN(c3ncccn3)CC2)cc1 | 717 | -8.1% (inactive) | -12.8% (inactive) | 114 | -11.1% (inactive) | 130 | -0.585 (inactive) | -4.5e-05 (inactive) | 0.0043 (inactive) | 11.4% (inactive) | 20.1% (inactive)
28 | CCOC(=O)N1CCN(C(=O)c2ccc(CS(=O)(=O)c3c(Cl)cccc3Cl)o2)CC1 | 512 | -5% (inactive) | 2.1% (inactive) | 102 | -97.8% (inactive) | 116 | -0.419 (inactive) | -6.8e-05 (inactive) | 0.00631 (inactive) | -2.6% (inactive) | 21.2% (inactive)
